# Measurements: PubChem BioAssay (NCATS)
# Results filed as inconclusive are left out. A number with no mark means an inactive call. Activity calls are given as the source filed them. Calls come from the whole dose curve.
# Target: Peroxisome proliferator-activated receptor delta (Homo sapiens) (UniProt Q03181)
# Test: qHTS assay for small molecule agonists of peroxisome proliferator-activated receptor delta signaling (AID 588534);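 note: 0% = DMSO basal wells and 100% = positive control agonist at 10 µM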
# Conditions: HEK293T PPARdelta-UAS-bla, beta-lactamase ratio, 18 h; series mostly up to 76.7 µM; activation: at the top concentration
# Method in brief: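 Titration series tested in agonist mode on beta-lactamase reporter cells; 18 hrs at 37 C after a 5 hr pre-incubation. Readout: CCF4 fluorescence, 2 hrs RT. Hill equation gives EC50 and maximal response.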
# Peroxisome proliferator-activated receptor delta (Homo sapiens), sequence (Q03181 whole entry, looked up): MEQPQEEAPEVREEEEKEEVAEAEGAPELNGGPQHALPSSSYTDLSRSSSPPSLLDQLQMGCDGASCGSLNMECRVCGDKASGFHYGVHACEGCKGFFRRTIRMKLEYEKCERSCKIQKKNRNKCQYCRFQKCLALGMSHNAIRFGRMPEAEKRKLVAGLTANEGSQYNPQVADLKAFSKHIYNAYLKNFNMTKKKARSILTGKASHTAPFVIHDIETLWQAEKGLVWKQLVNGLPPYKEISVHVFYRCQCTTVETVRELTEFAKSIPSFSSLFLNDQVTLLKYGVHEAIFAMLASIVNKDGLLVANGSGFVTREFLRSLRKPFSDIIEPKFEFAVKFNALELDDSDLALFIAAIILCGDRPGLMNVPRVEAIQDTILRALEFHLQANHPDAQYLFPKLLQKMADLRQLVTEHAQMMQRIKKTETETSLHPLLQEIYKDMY
Compound,activation [%],outcome
O=C(Cl)c1ccc(C(=O)Cl)cc1,-1.63,–
OCCNCCO,–,inactive
CCC(C)(C)OC,1.53,–
O=[N+]([O-])c1cc(N(CCO)CCO)ccc1NCCO,–,inactive
CC(C)CCOC(=O)/C=C/c1ccccc1,3.03,–
N#CCc1ccccc1[N+](=O)[O-],-1.89,–
CCOc1ccc(NC(C)=O)cc1N,-6.06,–
ON=C1CCCCC1,8.04,–
CSc1ccc(C=O)cc1,12.5,–
CCCCCCCCO,–,inactive
CCCCOCCOCCOCCO,1.78,–
CCN(Cc1ccccc1)c1ccccc1,8.32,–
CC(=O)OC1CCC(C(C)(C)C)CC1 (centres undefined),2.6,–
Brc1ccc(Oc2ccc(Br)cc2)cc1,-3.25,–
C/C(=C\C(C)CC(C)CC(C)C)C1CC(=O)OC1=O (centres undefined),-2.11,–
CC(C)COC(=O)COc1cc(Cl)c(Cl)cc1Cl,-3.52,–
Nc1nccs1,0.396,–
CC1(C)C(=O)N(Br)C(=O)N1Cl,1.91,–
O=C=NC1CCC(CC2CCC(N=C=O)CC2)CC1 (centres undefined),1.82,–
CCCCCCC=O,3.7,–

Compound,activation [%],outcome
CCCCCCCC/C=C\CCCCCCCC(=O)OC[C@@H](O)[C@H]1OC[C@H](O)[C@H]1O,0.755,–
COc1c(Cl)ccc(Cl)c1C(=O)O,0.804,–
NC(=O)c1cccc([N+](=O)[O-])c1,5.16,–
COC(=O)CSc1cc(N=c2sc(=O)n3n2CCCC3)c(F)cc1Cl,-5.98,–
C[C@]12CC[C@@H]3c4ccc(O)cc4CC[C@H]3[C@@H]1CC[C@H]2O,0.988,–
NCCCCCCCCCCC(=O)O,1.71,–
O=C(Cl)c1ccc([N+](=O)[O-])cc1,-1.98,–
CC(=O)c1ccccc1[N+](=O)[O-],10.3,–
COC(=O)c1cccc(C(=O)OC)c1,1.38,–
Cc1cccc2cccnc12,8.6,–
CCCCC(CC)COC(C)=O (centres undefined),-1.66,–
O=C(c1ccc(Cl)cc1)c1ccc(Cl)cc1,-6.77,–
O=C1CCC(C2CCCCC2)CC1,1.85,–
CC(=O)C1(C)CC2=C(CCCC2(C)C)CC1C (centres undefined),1.6,–
CCCCC(CC)CN (centres undefined),–,inactive
CCOCC(=O)O,3.72,–
C[C@H]1C[C@H]2[C@@H]3CCC4=CC(=O)C=C[C@]4(C)[C@@]3(F)[C@@H](O)C[C@]2(C)[C@@]1(O)C(=O)CO,-8.29,–
Nc1cccc(S(=O)(=O)O)c1,-1.02,–
O=[N+]([O-])c1ccc2c(c1)Cc1ccccc1-2,-2.87,–
